Bioassay records as filed in PubChem.
CYP2C19 activ – human CYP2C19 activators, primary screen, biochemical, luminescence | Cytochrome P450 2C19 (Homo sapiens), P33261 | recombinant CYP2C19, luciferin-H EGE luminescence; stronger effect = higher value; 0 = fully inhibited enzyme, 1 = untreated enzyme | activation factor at 5 µM | 96,000 tested, under 10 active | AID 1025, 2008;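 active = activation factor of at least 2 at 5 µM in the primary screen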;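 also: 0 = wells with 2.5 mM tranylcypromine and 1 = vehicle-only wells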
CYP2C9 activ – human CYP2C9 activators, primary screen, biochemical, luminescence; Cytochrome P450 2C9 (Homo sapiens), P11712; recombinant CYP2C9, luciferin-H conversion; stronger effect = higher value; factor 1 = untreated enzyme, 0 = blocked; activation factor at 5 µM; 1.4% of 96,000 active; AID 1024, 2008;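 active = activation factor of 2 or more for CYP2C9 at a 5 µM dose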;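 also: 0 = sulfaphenazole-blocked wells and 1 = vehicle-only wells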
CYP2C9 inhib – blockers of cytochrome P450 2C9 activity – biochemical, luminescence, ADME assay, primary screen; P11712; CYP2C9 Supersomes, luciferin-H conversion; inhibition, % at 5 µM; 20% of 96,000 active; AID 777, 2007;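 active = blocking of liver enzyme CYP2C9 beyond about 50% at 5 µM, limit read from the data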
D1 mod – D1 CRE-luciferase signal change, two-sided – cell-based, HEK293 D1, dopamine EC30, D1 allosteric modulator project, primary screen | 5.9% of 58,000 active | B-score at 10 µM | dopamine EC30 potentiation; actives deviate in either direction | AID 641, 2007 | D(1A) dopamine receptor (Homo sapiens), P21728;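 active = luminescence count or its row- and column-corrected plate score outside the 99.7% band of the plate's sample wells, on either side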
CYP2C19 inh – blockers of cytochrome P450 2C19 activity – biochemical, luminescence, ADME assay, primary screen; CYP2C19 Supersomes, luciferin-H EGE luminescence, 30 min; inhibition, % at 5 µM; P33261; 21% of 96,000 active;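 active = CYP2C19 inhibition above a set limit at 5 µM in the primary screen, cut at about 50% in these data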;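 also: plate controls were negative control wells for no effect and 2.5 mM tranylcypromine positive control for full effect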
DAT uptake mod – changed hDAT dopamine uptake under cocaine IC80, either direction, primary screen, cocaine antagonist project, cell-based, LLC-PK1 hDAT, [14C]-dopamine uptake, MLSMR; AID 449768, 2010; LLC-PK1 hDAT cells, [14C]-dopamine uptake with cocaine IC80; actives deviate in either direction; B-score at 10 µM; Sodium-dependent dopamine transporter (Homo sapiens), Q01959; 1.3% of 110,000 active;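 active = Z score or B-score, a plate-position-corrected score, falls beyond the plate's 99.7% confidence bounds, in either direction; inactive = both scores lie inside the 99.7% bounds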;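 also: scored against the spread of the other compound wells on the same plate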
Target sequence (Q01959 whole entry, looked up): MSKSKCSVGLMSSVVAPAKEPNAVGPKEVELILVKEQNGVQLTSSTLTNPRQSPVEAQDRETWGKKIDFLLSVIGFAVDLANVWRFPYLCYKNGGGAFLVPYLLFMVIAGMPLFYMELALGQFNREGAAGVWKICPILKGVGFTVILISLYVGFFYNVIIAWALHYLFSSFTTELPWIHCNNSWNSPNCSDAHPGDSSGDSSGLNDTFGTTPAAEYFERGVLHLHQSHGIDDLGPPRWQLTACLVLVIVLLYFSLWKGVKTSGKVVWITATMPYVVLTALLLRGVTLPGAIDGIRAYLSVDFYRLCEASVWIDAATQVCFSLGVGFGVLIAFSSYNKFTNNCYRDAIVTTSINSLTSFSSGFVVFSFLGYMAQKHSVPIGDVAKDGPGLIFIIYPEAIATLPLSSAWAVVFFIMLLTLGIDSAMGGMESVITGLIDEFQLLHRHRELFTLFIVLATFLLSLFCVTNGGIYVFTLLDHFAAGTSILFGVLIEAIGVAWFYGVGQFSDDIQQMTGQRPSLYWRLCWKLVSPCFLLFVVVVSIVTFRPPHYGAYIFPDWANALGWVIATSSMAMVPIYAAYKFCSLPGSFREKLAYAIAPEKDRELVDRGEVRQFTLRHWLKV
Starred values were filed as active, the others as inactive; . = no result shown. Most compounds without a hit are left out; they make up all but 28% or so of the library.

SMILES | CYP2C19 activ | CYP2C9 activ | CYP2C9 inhib | D1 mod | CYP2C19 inh | DAT uptake mod
CC(=O)c1cc(OC(=O)c2ccncc2)ccc1OC(=O)c1ccncc1 | 0.1 | 0.3 | 65.0* | -0.278 | 89.6* | -1.13
Clc1ccc(-c2nn3c(-c4ccncc4)nnc3s2)c(Cl)c1 | 0.2 | 0.8 | 15.3 | 1.51 | 83.8* | .
N#C/C(C(=O)c1ccccc1)=C1/SC=C(N)N1c1ccccc1 | 0.2 | 0.1 | 92.3* | -0.201 | 81.3* | -0.0415
COc1cc2c(cc1OC)C(c1cccs1)CC(=O)N2 (stereo not given) | 1.1 | 1 | 3.7 | . | -10.4 | 0.246
COC(=O)[C@@H]1C[C@@]2(O)[C@@H](O)[C@@H](O)[C@@H](O)C[C@H]2N1Cc1cc(OC)cc(OC)c1 | . | . | . | . | . | -0.113
N/C(=N\OC(=O)C(c1ccccc1)c1ccccc1)c1cccnc1 | 0.8 | 0.5 | 51.1* | . | 19.0 | 2.04
Cc1cccc(NC(=O)c2sc(Cl)nc2-c2ccccc2)c1 | 0.1 | 0.5 | 54.1* | . | 91.0* | -0.65
O=C(NC1CC2CCCC(C1)N2Cc1cccs1)N1CCOCC1 (stereo not given) | 0.9 | 1.2 | -16.0 | -0.773 | 13.1 | -0.662
O=C(CCN1C(=O)C2C3C=CC(C3)C2C1=O)NC1CCCc2ccccc21 (stereo not given) | 0.8 | 1.3 | -32.0 | 0.345 | 21.0 | -1.3
CCCCNC(=O)c1cc2c(=O)n3cccc(C)c3nc2n(Cc2ccccc2)c1=N | 0.6 | 0.4 | 64.4* | 0.115 | 41.0 | 0.943
Cc1nn(Cc2c(F)c(F)c(F)c(F)c2F)c(C)c1NC(=O)c1c([N+](=O)[O-])cnn1C | 0.8 | 1 | 1.9 | . | 16.3 | 0.104
Cn1c(N2CCN(C(=O)NC34CC5CC(CC(C5)C3)C4)CC2)nc2ccccc21 | . | . | . | . | . | -1.61
CC(C)C(=O)NCCc1nc2ccccc2n1CCCOc1ccc(Cl)cc1 | 0.2 | 0.2 | 77.1* | . | 77.2* | 1.87
CCOc1ccc(-c2nnn(CC(=O)NCc3ccc(F)cc3)n2)cc1OCC | 0.4 | 0.7 | 34.8 | 1.37 | 64.6* | -0.707
O=C(c1ccccc1)[C@H]1[C@H](c2ccccc2)[C@@]2(N=C(c3ccccc3)OC2=O)C2c3ccccc3C=NN21 (stereo not given in full) | 0.8 | 0.9 | 14.1 | . | 21.5 | 1.78
CCCC(=O)c1c[nH]c(C(=O)NCCCN2CCOCC2)c1 | 1.1 | 1.2 | -15.9 | . | -12.8 | 0.0289
COc1ccc(NCc2nc3ccccc3n2CCOc2ccccc2)cc1 | 0.8 | 0.2 | 78.7* | . | 24.9 | 0.0698
C/C(=N/NC(=O)Cc1cccc2ccccc12)c1cccs1 | 0.2 | 0.8 | 18.8 | . | 76.2* | -0.413
CCOc1ccc(C(c2c(C)[nH][nH]c2=O)c2c(C)[nH][nH]c2=O)cc1OC | 0.9 | 0.7 | 29.0 | . | 13.5 | 0.24
Cc1ccc2[nH]c(=O)c(CN(Cc3ccco3)C(=O)c3ccncc3)cc2c1 | 0 | 0 | 96.0* | 0.385 | 99.8* | 0.00446
O=C(Nc1nc(-c2nc3ccccc3s2)cs1)c1ccco1 | . | . | . | 0.113 | . | -1.78
COC(=O)CCCCCCCCC(=O)Nc1nc2ccccc2s1 | 0.4 | 0.2 | 82.2* | . | 62.8* | 0.443
CCOC(=O)C1CCCN(C(=O)c2cnn3c(C(F)(F)F)cc(-c4ccccc4)nc23)C1 (stereo not given) | 0.8 | 0.5 | 45.6 | -1.28 | 21.1 | -0.0187
COc1ccc(CCNC(=O)CSc2nc3ccccc3o2)cc1OC | 0.2 | 0.1 | 88.1* | . | 79.6* | 0.143
Clc1ccccc1-c1nnc2sc(C3COc4ccccc4O3)nn12 (stereo not given) | 0.1 | 0.1 | 87.2* | -0.000508 | 86.1* | 1.59
SMILES | CYP2C19 activ | CYP2C9 activ | CYP2C9 inhib | D1 mod | CYP2C19 inh | DAT uptake mod
NC(=O)CC(NC(=O)c1ccccc1)c1ccc(NCCc2ccc(Cl)cc2)c([N+](=O)[O-])c1 (stereo not given) | . | . | . | . | . | 1.17
CCOc1cc(C(c2c(C)[nH][nH]c2=O)c2c(C)[nH][nH]c2=O)ccc1OC(=O)c1cccc([N+](=O)[O-])c1 | 0.6 | 0.5 | 53.9* | . | 41.2 | 0.735
CSCCC(NC(=O)OC(C)(C)C)C(=O)NC(C(=O)NC(CC(C)C)C(N)=O)C(C)C (stereo not given) | 1.1 | 1 | 1.1 | . | -10.7 | 0.0205
Nc1ccc(-n2nncc2-c2ccc(Cl)cc2)cc1 | 0.4 | 0.4 | 57.4* | . | 64.5* | 0.157
COc1ccc(-c2cn[nH]c2N)cc1 | 0.8 | 0.9 | 8.7 | . | 16.4 | -1.38
CCc1cc(C(=O)Nc2ccc(C)cc2Br)cs1 | . | . | . | . | . | 0.255
COc1ccc2[nH]cc(C(O)CN3CCC(C(N)=O)CC3)c2c1 (stereo not given) | 1.1 | 1 | 2.2 | . | -7.8 | -1.49
COc1ccc(NC(=O)Cc2ccc(Cl)cc2)cc1NC(=O)c1ccco1 | 0.3 | 0.4 | 64.8* | -0.0125 | 73.6* | 0.829
Cc1cc(C)cc(NC(=O)C2CCCN2C(=O)Oc2ccccc2)c1 (stereo not given) | 0.3 | 0.3 | 67.1* | . | 66.3* | 0.705
O=S(=O)(c1ccc(F)cc1)N1CN(Cc2ccco2)c2nc3ccccc3nc21 | 0.2 | 0.4 | 59.9* | . | 82.2* | -0.0608
COc1ccccc1Oc1coc2cc(O)ccc2c1=O | 0.9 | 2* | -95.6 | -0.0826 | 7.0 | 0.237
Cc1ccc(S(=O)(=O)N2CCCC2C(=O)Nc2ccc(O)cc2)cc1 (stereo not given) | 0.9 | 1.5 | -45.1 | -0.547 | 8.6 | -0.0994
CCOCCn1c(COc2ccccc2)nc2ccccc21 | 0.5 | 0.9 | 14.7 | . | 50.7* | -0.0762
COC(=O)CCCC1=CC2=C(c3ccccc3)C(=O)C(C)(OC(=O)C3CCCC3)C(=O)C2=CN1CCc1c[nH]c2ccccc12 (stereo not given) | . | . | . | . | . | 0.0304
CCCCNC(=O)[C@@H]1CC=C[C@@H]2CCN(Cc3ccc(Cl)c(Cl)c3)C(=O)[C@@H]21 | . | . | . | . | . | 1.11
CC(=O)c1c(C)[nH]c(C(=O)NCc2cccs2)c1C | 0.9 | 0.9 | 13.1 | -1.79 | 8.4 | 0.0593
Cc1c(C(=O)NCc2ccccc2)c(-c2ccccc2)nn1-c1ccccc1 | 0.6 | 0.7 | 33.9 | . | 43.0 | 1.24
O=C(CN1C(=O)c2ccccc2S1(=O)=O)N1CCN(Cc2ccc3c(c2)OCO3)CC1 | 0.8 | 0.7 | 35.0 | 0.47 | 18.5 | 0.343
Cc1ccc(OCCn2c(CCCO)nc3ccccc32)cc1 | 0.4 | 0.7 | 28.5 | . | 58.6* | -0.817
Cc1ccc(/C=C/C2=Cc3c(sc(NC(=O)CSc4n[nH]c(N)n4)c3C#N)C(C)(C)C2)o1 | 0.8 | 0.1 | 90.6* | 0.00778 | 20.2 | 0.514
O=C(Nc1nccs1)C1CCCN1S(=O)(=O)c1ccc(F)cc1 (stereo not given) | 0.6 | 0.4 | 62.3* | -0.303 | 39.4 | 0.604
COc1ccc(C(NC(=O)c2ccc(-c3ccccc3)cc2)c2ccccc2)cc1 (stereo not given) | 0.9 | 1 | -0.5 | . | 8.8 | .
